According to PubChem BioAssay (NCI):
Compounds without any hit were thinned out: in the full panel of roughly 83,000, 20% have a hit.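 Cell lines were cultured in 96-well plates, exposed to a single compound concentration, and assessed for percent growth 48 hours later.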 Activity calls are given as the source filed them. The calls were made as follows: active = growth percent below 10; inactive = the rest.

Experiments:
Experiment in all cases: NCI-60 one-dose screen, 48 h (100 = growth as untreated, 0 = no growth, -100 = all killed)
Settings in all cases: 10 µM unless noted
SR leukemia = test system: SR leukemia
RPMI-8226 leukemia = test system: RPMI-8226 leukemia
OVCAR-8 ovarian = test system: OVCAR-8 ovarian
OVCAR-5 ovarian = test system: OVCAR-5 ovarian
OVCAR-4 ovarian = test system: OVCAR-4 ovarian
SK-OV-3 ovarian = test system: SK-OV-3 ovarian
IGROV1 ovarian = test system: IGROV1 ovarian
OVCAR-3 ovarian = test system: OVCAR-3 ovarian
HS 578T breast = test system: HS 578T breast
NCI/ADR-RES ovarian = test system: NCI/ADR-RES ovarian

Measured: growth

COc1ccc(/C=N/C2=C(C#N)C(c3cccc(Cl)c3)c3c(ccc4ccccc34)O2)cc1 (stereo not given)
inactive: SR leukemia 17.7% | RPMI-8226 leukemia 17.4% | OVCAR-8 ovarian 47.1% | OVCAR-5 ovarian 62.3% | OVCAR-4 ovarian 52.8% | SK-OV-3 ovarian 52.4% | IGROV1 ovarian 32.9% | OVCAR-3 ovarian 12.5% | HS 578T breast 15.9% | NCI/ADR-RES ovarian 22.1%

N=C(N)c1ccc(-c2ccc(-c3ccc(Cl)cc3)s2)nc1
active: SR leukemia 1.7% | RPMI-8226 leukemia -24.6% | OVCAR-8 ovarian -31% | OVCAR-5 ovarian -28% | IGROV1 ovarian -79.2% | OVCAR-3 ovarian -93%
inactive: OVCAR-4 ovarian 18.1% | SK-OV-3 ovarian 86.7% | HS 578T breast 67.5% | NCI/ADR-RES ovarian 67.4%

Cc1cc(Cl)ccc1NC(=O)c1cc2ccccc2cc1O
inactive: OVCAR-5 ovarian 30.5% | OVCAR-4 ovarian 22% | SK-OV-3 ovarian 36.7% | IGROV1 ovarian 17.9%
active: SR leukemia 3.8% | RPMI-8226 leukemia 6.82% | OVCAR-8 ovarian 7.81% | OVCAR-3 ovarian -3.47% | HS 578T breast -7.72% | NCI/ADR-RES ovarian 4.6%

COc1cc(-c2cc(-c3cccs3)c(C#N)c(N3CCOCC3)n2)cc(OC)c1OC
active: SR leukemia -1.19%
inactive: RPMI-8226 leukemia 44.2% | OVCAR-8 ovarian 74.3% | OVCAR-5 ovarian 96.4% | OVCAR-4 ovarian 85.8% | SK-OV-3 ovarian 141% | IGROV1 ovarian 73.5% | OVCAR-3 ovarian 149% | HS 578T breast 90.6% | NCI/ADR-RES ovarian 58.2%

c1ccc(CNc2c3ccccc3nc3ccccc23)cc1
inactive: SR leukemia 11.7% | OVCAR-8 ovarian 26.1% | OVCAR-5 ovarian 45.7% | OVCAR-4 ovarian 43.2% | SK-OV-3 ovarian 46.7% | IGROV1 ovarian 29.8% | OVCAR-3 ovarian 51.7% | HS 578T breast 56.1% | NCI/ADR-RES ovarian 37.6%
active: RPMI-8226 leukemia 7.65%

O=C1Nc2ccccc2/C1=C\c1nc(-c2ccccc2F)n2ccccc12
inactive: SR leukemia 49.6% | RPMI-8226 leukemia 44.6% | OVCAR-5 ovarian 47.8% | HS 578T breast 12%
active: OVCAR-8 ovarian 5.14% | OVCAR-4 ovarian -34.4% | SK-OV-3 ovarian -0.955% | IGROV1 ovarian 2.99% | OVCAR-3 ovarian 6.22% | NCI/ADR-RES ovarian 9.77%

O=C1c2c(c3c4ccccc4[nH]c3c3ccc4ccccc4c23)C(=O)N1CCN1CCCCC1
active: SR leukemia 2.17% | RPMI-8226 leukemia 9.02%
inactive: OVCAR-8 ovarian 25.6% | OVCAR-5 ovarian 74.8% | OVCAR-4 ovarian 64.8% | SK-OV-3 ovarian 53.7% | IGROV1 ovarian 52.8% | OVCAR-3 ovarian 51.1% | HS 578T breast 90.2% | NCI/ADR-RES ovarian 40.9%

COc1cc(-c2nc3cc(Cl)c(Cl)cc3[nH]2)ccc1OCC(=O)N=Nc1c(O)[nH]c2ccc([N+](=O)[O-])cc12
inactive: SR leukemia 23.9% | RPMI-8226 leukemia 101% | OVCAR-8 ovarian 69.3% | OVCAR-5 ovarian 105% | OVCAR-4 ovarian 71.7% | SK-OV-3 ovarian 77% | IGROV1 ovarian 87.1% | OVCAR-3 ovarian 36.1% | HS 578T breast 68.2% | NCI/ADR-RES ovarian 109%

Fc1cc(F)cc(C(c2c[nH]c3ccccc23)c2c[nH]c3ccccc23)c1
active: IGROV1 ovarian -6.52%
inactive: SR leukemia 106% | RPMI-8226 leukemia 95.2% | OVCAR-8 ovarian 102% | OVCAR-5 ovarian 88.8% | OVCAR-4 ovarian 116% | SK-OV-3 ovarian 117% | OVCAR-3 ovarian 112% | HS 578T breast 82% | NCI/ADR-RES ovarian 92.2%

Cc1noc(C)c1C(=O)OCc1coc2ccccc2c1=O
inactive: SR leukemia 45.3% | RPMI-8226 leukemia 30.1% | OVCAR-8 ovarian 91.8% | OVCAR-5 ovarian 71.6% | OVCAR-4 ovarian 62.8% | SK-OV-3 ovarian 109% | IGROV1 ovarian 82.6% | OVCAR-3 ovarian 44.9% | HS 578T breast 78.3% | NCI/ADR-RES ovarian 90.7%

Nc1nc2c([nH]1)c1[nH]c3ccccc3c1c1[nH]c3ccccc3c21
active: SR leukemia -24.9% | RPMI-8226 leukemia -22.7%
inactive: OVCAR-8 ovarian 57.5% | OVCAR-5 ovarian 85.9% | OVCAR-4 ovarian 66.8% | SK-OV-3 ovarian 86.1% | IGROV1 ovarian 58.9% | OVCAR-3 ovarian 36.6% | HS 578T breast 47.2% | NCI/ADR-RES ovarian 86.5%

N#Cc1c(-c2ccccc2)cc(-c2ccccc2)n(CCCCCC(=O)Nc2ccccc2N)c1=O
inactive: SR leukemia 18.5% | OVCAR-8 ovarian 58.8% | OVCAR-5 ovarian 66.4% | OVCAR-4 ovarian 65.9% | SK-OV-3 ovarian 90.4% | IGROV1 ovarian 45.9% | OVCAR-3 ovarian 59.2% | HS 578T breast 76.2% | NCI/ADR-RES ovarian 49%
active: RPMI-8226 leukemia -19.2%

Cc1ccc(-n2c(=S)[nH]c3sc4c(c3c2=O)CCC(=O)C4)cc1
active: OVCAR-3 ovarian 4.02%
inactive: SR leukemia 28.5% | RPMI-8226 leukemia 22.7% | OVCAR-8 ovarian 50.2% | OVCAR-5 ovarian 87.4% | OVCAR-4 ovarian 69.3% | SK-OV-3 ovarian 91.6% | IGROV1 ovarian 48.9% | HS 578T breast 34.3% | NCI/ADR-RES ovarian 27.1%

COc1ccc(-c2nc(SCC(C)C)nc(N/N=C\c3ccc(F)cc3)c2C#N)cc1
active: OVCAR-4 ovarian 8.96%
inactive: SR leukemia 46.7% | RPMI-8226 leukemia 98.2% | OVCAR-8 ovarian 96.3% | OVCAR-5 ovarian 95.6% | SK-OV-3 ovarian 112% | IGROV1 ovarian 80.5% | OVCAR-3 ovarian 70.5% | HS 578T breast 62.4% | NCI/ADR-RES ovarian 84.2%
